Our source for the Potency values is PubChem BioAssay (Tox21).

SMILES strings stand for the structures. Inconclusive results are not listed. Where a call stands in place of a potency, no number is given. The source made the active and inactive calls. Calls come from the whole dose curve.
Potency is the fitted concentration of half-maximal effect.

This test in a line: p53 small molecule agonists, cell-based qHTS assay: qHTS cell viability counter screen (AID 1963581). Note: nearly all actives have a fitted effect of over 45% in size. To be noted: p53RE-bla HCT-116 viability, ATP luminescence, 16 h; series mostly up to 66 µM. The text has this: National Center for Advancing Translational Sciences [NCATS]
Division of Preclinical Innovation [DPI]
U.S. Environmental Protection Agency [EPA]
National Institutes of Environmental Health Sciences [NIEHS]
National Toxicology Program [NTP]
U.S. Food and Drug Administration [FDA]
p53, a tumor suppressor protein, is activated following cellular insult, including DNA damage and other cellular stresses. The activation of p53 regulates cell fate by inducing DNA repair, cell cycle arrest, apoptosis, or cellular senescence. The activation of p53, therefore, is a good indicator of DNA damage and other cellular stresses. The CellSensor p53RE-bla HCT-116 cell line (Invitrogen) contains a stably integrated beta-lactamase reporter gene under control of the p53 response elements. The activation of the reporter gene under culture conditions can be detected by fluorescence intensity. This cell line was used to screen the Tox21 compound library in a 1536-well plate format and to identify agonists that activate the p53 signaling pathway. The cytotoxicity of the Tox21 compound library against the p53 RE-bla HCT-116 cell line was tested in parallel by measuring the intra cellular ATP content in the same wells.
Tox21 Assay Protocol Summary:
The p53RE-bla cells were dispensed at 4,000 cells/5 ul/well in 1536-well black wall/clear bottom plates using a Multidrop dispenser. After the assay plates were incubated at a 37 C/5% CO2 incubator for 5 hours, 23 nL of compounds dissolved in DMSO, positive controls or DMSO only was transferred to the assay plate by a pin tool. The plates were incubated at 37 C for 16 hours. After 1 uL of LiveBLAzerTM B/G FRET substrate was added using a Flying Reagent Dispenser, the plates were incubated at room temperature for 2 hours, and fluorescence intensity was measured by an Envision plate reader. For cell viability readout that measures cytotoxicity, 4 ul/well of CellTiter-Glo reagent was added into the assay plates using a Flying Reagent Dispenser. After 30 min incubation at room temperature, the luminescence intensity in the plates was measured using a ViewLux plate reader.
For the compound `CCCCCCI`, the Potency entry is “inactive”.
In the case of `C[Si](Cn1cncn1)(c1ccc(F)cc1)c1ccc(F)cc1` it was “inactive”; in that of `O=NN1CCCCCC1`, “inactive”; in that of `CCC1(CC)C(=O)C=CNC1=O`, “inactive”.
In the case of `ClC(Cl)=C(Cl)C(Cl)=C(Cl)Cl`, the Potency entry is “inactive”.
Then `O=c1[nH]c(=O)n(Cl)c(=O)n1Cl`, with “inactive”; and `CCCC1CCCCN1` (stereo not given), with “inactive”; and `COc1ccc(N)cc1N`, with “inactive”.
Then `CN(C)P(=O)(N(C)C)N(C)C`, with “inactive”.
In the case of `CN1CC[C@]23c4c5ccc(O)c4O[C@H]2[C@@H](O)CC[C@H]3[C@H]1C5` it was “inactive”.
In the case of `c1nc[nH]n1`, the Potency entry was “inactive”.
Then `CC(C)(C)C(=O)CCl`, with “inactive”; and `CC[n+]1c(-c2ccccc2)c2cc(N)ccc2c2ccc(N)cc21`, with “inactive”; and `O=P(OCC(Br)CBr)(OCC(Br)CBr)OCC(Br)CBr` (stereo not given), with “inactive”.
In the case of `CN(C)c1ccc(N(C)C)cc1` it was 365 nM (active).
Regarding `Clc1cnc(Oc2ccc(Oc3ncc(Cl)cc3Cl)cc2)c(Cl)c1`, the Potency entry is “inactive”.
In the case of `CC(O)CCO` (stereo not given) it was “inactive”; in that of `CCCCCCCCCCCCCCCC[N+](C)(C)C`, “inactive”.
As for `CCC(C)(CC)c1cc(NC(=O)c2c(OC)cccc2OC)on1`, the Potency entry was “inactive”.
In the case of `COc1cc(OC)nc(Sc2cccc(Cl)c2C(=O)O)n1` it was “inactive”; in that of `Cl/C=C\CCl`, “inactive”; in that of `C[C@]12CCC(=O)C=C1CC[C@@H]1[C@@H]2CC[C@@]2(C)[C@H]1CC[C@]2(C)O`, “inactive”.
Then `C1=Cc2cccc3cccc1c23`, with “inactive”; and `Nc1cnn(-c2ccccc2)c(=O)c1Cl`, with “inactive”; and `BrCC(Br)c1ccccc1` (stereo not given), with “inactive”.
Then `CCOP(=O)(OCC)OP(=O)(OCC)OCC`, with “inactive”; and `c1ccc2c(c1)Nc1ccccc1S2`, with “inactive”.
With `CCCCCCC1CCOC1=O` (stereo not given), the Potency entry is “inactive”.
For the compound `OCCSSCCO`, the Potency result is “inactive”.
Consider `COP(=S)(OC)Oc1ccc(Sc2ccc(OP(=S)(OC)OC)cc2)cc1`, for which the Potency result was “inactive”.
In the case of `CCCCCCCCOC(=O)c1ccc(C(=O)OCCCCCCCC)c(C(=O)OCCCCCCCC)c1` it was “inactive”; in that of `COC(=O)c1ccccc1CS(=O)(=O)NC(=O)Nc1nc(OC)cc(OC)n1`, “inactive”; in that of `CCC(Cl)[N+](=O)[O-]` (stereo not given), “inactive”.
Then `COc1cc(OC)nc(NC(=O)NS(=O)(=O)c2ncccc2C(=O)N(C)C)n1`, with “inactive”.
In the case of `CC[n+]1ccccc1` it was “inactive”.
On to `CNc1cnn(-c2cccc(C(F)(F)F)c2)c(=O)c1Cl`, for which the Potency entry was “inactive”.
`CCOC(=O)c1ccccc1C(=O)OCC`: the Potency entry was “inactive”.
In the case of `c1ccc(N2CCNCC2)cc1` it was “inactive”; in that of `CNC(=O)O/N=C/C(C)(C)S(C)(=O)=O`, “inactive”; in that of `Nc1c(Oc2ccccc2)cc(O)c2c1C(=O)c1ccccc1C2=O`, “inactive”.
